# From PubChem
# WT yeast gro inh: growth inhibition of WT strain, primary screen, mitochondrial fusion inhibitor project, WT and mutant strains, chemical genetic. AID 1362, 2008. mitochondrial fusion phenotypic screen. inhibition, % at 10 µM. 190,000 tested, 2.1% active; in the data active = inhibition above about 58%; tested in S. cerevisiae
# Lmaj promast: Leishmania major promastigote growth inhibition, primary screen. Leishmania major promastigotes, resazurin fluorescence viability. inhibition, % at 10 µM. 200,000 tested, 9% active; in the data active = inhibition above about 50%;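 also: promastigotes grown with compound for 44 hours at 28 °C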
# RAM network inh: inhibitors of the yeast RAM network, primary screen, dse1pr::URA3 reporter, 5-FOA selection; S. cerevisiae dse1pr::URA3 reporter, 5-FOA growth OD615, 2 d; analog-sensitive cbk1-as2 kinase mutant strain; inhibition, % at 50 µM; 190,000 tested, 1.8% active; AID 868, 2007;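 active = inhibition above a set limit, 3 SD over mean compound inhibition, cut at about 8.4% in these data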;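 also: 0% = DMSO-only wells with no growth and 100% = 10 µM 1-NA-PP1 full growth; inhibition rescues growth on 5-FOA so higher OD means more RAM inhibition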
# CHOP inh: inhibitors of CHOP promoter induction, primary screen, cell-based, unfolded protein response, luciferase reporter; 220,000 tested, 3.8% active; inhibition, % at 10 µM; AID 2732, 2010; CHO-K1 CHOP-promoter luciferase, tunicamycin-induced, 15-18 h;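 active = compounds that reduced the stress-induced luciferase reporter signal by more than about 70% of percent inhibition, limit read from the data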;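 also: 0% = tunicamycin plus vehicle and 100% = wells without tunicamycin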
# CHOP confirm: retest of CHOP induction inhibitors, confirmation, cell-based; 2,100 tested, 45% active; shares compounds with CHOP inh; CHO-CHOP promoter luciferase reporter, tunicamycin-induced, luminescence; AID 504437, 2011; inhibition, % at 10 µM;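 active = mean of three repeat readings of reporter signal inhibition above a set limit, cut at about 70% in these data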;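 also: 0% = tunicamycin plus vehicle and 100% = wells lacking tunicamycin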
# * hit, by the source's call; / = no result shown. In the library only some 13% were active in any assay of this set; here they are far more common.
SMILES,WT yeast gro inh,Lmaj promast,RAM network inh,CHOP inh,CHOP confirm
Cc1cc(C)c(NC(=O)NC(=O)C(Cl)(Cl)Cl)c(C)c1,2,14,2,24,/
Cc1cccc(Nc2nc(N)c([N+](=O)[O-])c(N3CC(C)CC(C)C3)n2)c1 (stereo unspecified),96*,93*,6,103*,118*
O=C(C1CCN(Cc2ccccc2)CC1)N1CCCC1,10,-4,1,-2,/
CCN1CCN(C(C)C(=O)NC2CCCCC2)CC1 (stereo unspecified),/,/,/,4,/
COc1ccc(/C=C2\C(=O)NC(=S)N2C(=O)c2ccc(F)cc2)cc1,16,4,3,97*,26
CC1Oc2ccccc2N(Cc2ccccc2F)C1=O (stereo unspecified),21,-4,0,36,/
Cc1ccc(NC(=O)c2cc3ccccc3oc2=O)cc1S(=O)(=O)N(C)C,-17,-7,3,102*,110*
Cc1cc(OCC(=O)N(C(C)C)C(C)C)ccc1Cl,3,0,2,15,/
CCOC(=O)C1=C(Cc2ccc(C)cc2)C(=O)c2ccccc2C1=O,23,14,9.6*,104*,57
CS(=O)(=O)N1CCCC(C(=O)N2CCN(c3cccc(Cl)c3)CC2)C1 (stereo unspecified),-8,-3,1,-16,/
C=C[C@H]1CN2CCC1C[C@@H]2[C@@H](O)c1ccnc2ccc(OC)cc12 (stereo partly specified),/,/,/,-19,/
COCc1nc2ccccc2n1Cc1ccccc1,15,2,0,-10,/
NC(N)=N/N=C/c1ccc(OCc2ccc(Cl)cc2)cc1,82,101*,0,107*,3
Cc1ccc(C(=O)ONc2ccc(N=NC(=O)c3ccccc3O)cc2)cc1,38,0,2,103*,22
CCOC(=O)c1sc(NC(=O)c2ccncc2)c(C#N)c1C,17,-9,2,19,/
CNC(CC(=O)c1ccc([N+](=O)[O-])cc1)C(Cl)(Cl)Cl (stereo unspecified),71,100*,6,110*,-12
COc1ccc(Cc2nc3ccccc3n2CC(=O)N/N=C/c2ccc(C)cc2O)cc1OC,-9,-5,0,104*,103*
CCOc1cc(CNc2cccc3ccccc23)cc(Br)c1OCC(=O)NC(C)(C)C,-3,15,1,17,/
O=S(=O)(NC1CC1)c1ccc(S(=O)(=O)N2CCCC3(CCCCC3)C2)cc1,8,-2,1,97*,98*
CCC(C)Nc1nc2c(C)cccn2c(=O)c1C=Nc1ccc(OC)cc1 (stereo unspecified),20,-9,2,38,/
C=C1CCC(C)C(C)(CCC2=CCOC2=O)C/C=C\C=C/1C(=O)O (stereo unspecified),/,/,/,3,/
O=C(Nc1ccc2oc(=O)ccc2c1)c1ccc(-c2cccc(Cl)c2)o1,/,/,/,100*,16
Cn1nc([N+](=O)[O-])c(C(C#N)c2ccccn2)c(Cl)c1=O (stereo unspecified),-15,100*,0,103*,49
O=c1c2ccccc2ncn1-c1ccccc1C(F)(F)F,14,-8,1,-6,/
CCO[C@H]1OC(C(=O)NC2CC2)=C[C@@H](c2coc3ccccc3c2=O)[C@@H]1CCCO,-33,-8,1,12,/
SMILES,WT yeast gro inh,Lmaj promast,RAM network inh,CHOP inh,CHOP confirm
Cc1nnc(NC(=O)c2sc3nc(-c4cccs4)cc(C(F)(F)F)c3c2N)s1,70*,-3,3,106*,94*
CN(Cc1nc(Cc2cccc(C(F)(F)F)c2)no1)C1CC(C)(C)NC(C)(C)C1,-3,5,1,1,/
Cc1nn(C)c(C)c1NC(=O)CSc1nc(C2CC2)nc2c1cnn2-c1ccccc1,-7,1,0,102*,30
O=C1NN=C(c2ccc(Cl)cc2)CC1c1cccc(Cl)c1 (stereo unspecified),48,33,-2,102*,44
COCCn1c(SCC(=O)Nc2ccc(C)cc2C)nc2c(oc3ccccc32)c1=O,-11,54*,1,101*,22
Cc1nonc1NC(=O)CSc1nc(C23CC4CC(CC(C4)C2)C3)nc2ccccc12,/,/,/,100*,-2
COc1ccc(NC(=O)c2cc(-c3cc(C)cc(C)c3O)n[nH]2)cc1Cl,66*,100*,1,104*,102*
Cc1cccc(COCC(CC(C)C)N2CCN(C(=O)c3ccc(C(F)(F)F)cc3)CCC2=O)c1 (stereo unspecified),44,9,2,43,/
COc1ccc(N2C(=O)CC(N3CCN(c4ccc(C(=O)c5cccnc5)cc4)CC3)C2=O)cc1 (stereo unspecified),-1,-6,1,30,/
CCOc1ccc(/C=C/C(O)=C2/C(=O)NC3(C)CC2c2ccccc2O3)cc1OC (stereo unspecified),2,27,3,96*,64
COc1ccccc1C(=O)OCn1nnc2ccccc2c1=O,2,/,/,-1,/
CCCCC1=CC2=C(c3ccco3)C(=O)C(C)(OC(=O)c3ccc(OC)cc3)C(=O)C2=CN1C1CCCCC1 (stereo unspecified),/,/,/,101*,6
CCOC(=O)N1CCN(Cc2nc(C3CC3)no2)CC1,-10,9,0,-4,/
COc1ccc(-c2[nH]ncc2N=Nc2cc(C)cc(C)c2)cc1,-13,25,5,104*,102*
CCOC(=O)N1CCN(CC(=O)N2CCC(C(N)=O)CC2)CC1,-14,-6,0,-4,/
CC(C)Nc1oc(-c2cccc3ccccc23)nc1C#N,-11,-7,5,100*,19
COc1ccc(-c2cc(C(F)(F)F)nc(S(=O)(=O)CCCC(=O)Nc3cccnc3Cl)n2)cc1OC,-21,82*,0,100*,-69
Cc1cc(Cl)ccc1N=c1ssnc1Cl,12,-9,2,108*,16
CCC1CN(C(=O)Nc2ccc(C)cc2)c2cc(C)ccc2O1 (stereo unspecified),3,0,2,30,/
CCOc1ccc(CC(=O)NNC(=S)NCCc2ccccc2)cc1,-9,-3,3,41,/
CS(=O)(=O)c1nc(-c2ccc(Br)cc2)cc(-c2ccccc2)c1C#N,-34,84*,2,108*,-30
COc1ccc(-c2cc(C(F)(F)F)nc(S(C)(=O)=O)n2)cc1,-12,100*,-1,106*,-139
COC(=O)c1c(C)oc(C)c1S(=O)(=O)N1CCOCC1,/,/,/,1,/
OC(CN1c2ccccc2Sc2ccccc21)Cn1nnc2ccccc21 (stereo unspecified),16,48,7,63,/
C=C(C)COc1ccc(-c2[nH]ncc2-c2ccccc2OC)c(O)c1,4,28,-1,106*,-36
CCc1c(C)sc(NC(=O)CSc2nc3c(c(C(F)(F)F)n2)CCc2ccccc2-3)c1C#N,-2,-5,4,97*,72*
COCCCNc1nc2nonc2nc1N1CCC(C(C)N2CCOCC2)CC1 (stereo unspecified),1,0,3,-5,/
